# Shown are actives, neighbours in structure and some others; about 1.2% of the full set was active somewhere.
# TNF death inh: inhibitors of TNF-alpha triggered necroptosis, primary screen, cell-based, Jurkat FADD-/-, single concentration. actives 0.068% (n = 220,000). AID 463075, 2010. activation (protection from cell death), % at 10 µM. Jurkat FADD-/- TNF necroptosis rescue, ATP luminescence, 24 h; 0 = TNF only, 100 = no-TNF cells;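 active = activation, meaning protection from cell death, of at least 50% relative to plate controls; inactive = activation below 50%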;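 note: necroptosis triggered by 40 ng/mL TNF-alpha added together with compound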
# EBV gp42 block: Epstein-Barr virus gp42 inhibitors, primary screen, biochemical, uHTS, fluorescence polarization; Glycoprotein 42 (Epstein-Barr virus (strain AG876)), Q1HVG2; AID 1085, 2008; actives 0.42% (n = 220,000); Fluorescence polarization binding assay, mP read-out; inhibition, % (tested at 21.74 µM); in the data active = inhibition above about 50%
# Target sequence (Q1HVG2 whole entry, looked up): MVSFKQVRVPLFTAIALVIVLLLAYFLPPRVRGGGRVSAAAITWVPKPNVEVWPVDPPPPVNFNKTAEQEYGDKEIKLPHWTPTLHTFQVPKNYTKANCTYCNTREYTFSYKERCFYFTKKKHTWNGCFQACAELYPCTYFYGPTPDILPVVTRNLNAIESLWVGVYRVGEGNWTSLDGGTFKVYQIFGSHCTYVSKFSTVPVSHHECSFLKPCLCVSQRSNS
# eIF4E 4G PPI: eIF4E–eIF4G protein interaction inhibitors, primary screen, biochemical, uHTS, TR-FRET, eIF4GI fragment; TR-FRET eIF4E-eIF4GI(517-606) binding, 2 h; inhibition, % at 21.7 µM; actives 0.37% (n = 220,000); AID 782, 2007;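 active = inhibition above about 30%, limit read from the data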;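 note: 0% = full FRET control wells and 100% = background wells lacking eIF4GI fragment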
# L929 necroptosis: inhibitors of zVAD-triggered necroptosis, primary screen, L929 cells; actives 0.38% (n = 220,000); AID 1377, 2008; L929 zVAD necroptosis rescue, ATP luminescence, 24 h; with zVAD 60 µM; viability rescue, % at 10 µM;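 active = activation, scaled between plate controls, above about 75%, limit read from the data; inactive = activation under that limit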;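 note: 0% = zVAD with DMSO and 100% = DMSO alone without zVAD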
# Numbers without * were called inactive; x = no result given; [ ] = another dose, or the depositor's remark.
SMILES,TNF death inh,EBV gp42 block,eIF4E 4G PPI,L929 necroptosis
O=C1NC(c2ccc3c(c2)OCO3)Nc2ccccc21 (stereo unspecified),-7,-12,5,3
O=C(NN1CCOCC1)c1cc(-c2ccc(Br)cc2)nc2ccccc12,2,-1,58*,2
Cc1cc(CSc2ccccc2)ccc1NC(=O)c1cccc([N+](=O)[O-])c1,-2,-12,72*[fluorescence artefact?],0
CC(=O)Nc1cccc(NC(=S)Nc2ccc(F)c(Cl)c2)c1,2,1,92*,0
CC(=O)OC(C(=O)NC1CCCCC1)c1ccc(C)cc1 (stereo unspecified),29,-3,1,0
COc1ccc(Cl)cc1NC(=S)NCc1ccco1,-3,-22,0,0
Cc1cccc(-n2cnc3cc([N+](=O)[O-])ccc32)c1,2,7,9,20
COC(=O)CN1C(=O)N(c2ccccc2)C(N(O)C(=O)Nc2ccccc2)C1(C)C (stereo unspecified),-3,139*,3,0
CN1N=C2c3ccccc3CCC2C1c1ccc(Cl)cc1 (stereo unspecified),-1,-9,2,1
CCN1CCN(Cc2ccc(NC(=O)c3cc(NC(=O)c4ccc5n[nH]nc5c4)cc(OC)c3)cc2C(F)(F)F)CC1,2,-6,-5,0
CCN(CC)c1ccc(C(=O)OCC(=O)Nc2ccc3[nH]c(=O)[nH]c3c2)cc1,1,-1,11,1
COc1ccccc1NC(=O)c1c(N=Cc2cccc([N+](=O)[O-])c2)cnn1C,-4,-3,46*,3
CCN(C(=O)CSc1nnnn1-c1ccccc1)C1CCS(=O)(=O)C1 (stereo unspecified),1,-17,1,0
Nc1nc2ccc([N+](=O)[O-])cc2[nH]1,0,3,9,1
CCc1ccc(/C=C2\Oc3c(ccc(O)c3CN3CCN(CCO)CC3)C2=O)cc1,-2,-5,72*,0
COc1ccc2nc(NC(=O)CCN3C(=O)c4ccccc4C3=O)sc2c1,0,-12,-4,1
Cc1ccc[n+](-c2nc([O-])sc2C=O)c1,1,142*,1,3
CCCOc1ccc(-c2nn(-c3ccccc3)cc2/C=C2\SC(=S)N(C3CCS(=O)(=O)C3)C2=O)cc1 (stereo unspecified),3,69*,1,2
O=C(Nc1ccc(-c2nnc(-c3ccccc3)o2)cc1)C(F)(F)F,-2,0,-5,1
O=C(c1ccc(F)cc1)N1CCN(c2ccc([N+](=O)[O-])cc2-n2cccc2)CC1,-1,-10,0,0
CC(C)c1cc(=O)oc2c3c4c(cc12)CCCN4CCC3,-1,51*,10,3
C=CCn1c(N2CCN(c3ccc(OC)cc3)CC2)nc2c1c(=O)[nH]c(=O)n2C,0,6,0,-1
COc1ccc(OCCC(=O)NCc2ccccc2)cc1,1,-10,0,1
NC(=O)c1ccc2c(=O)n3c(-c4cccs4)csc3nc2c1,-1,-16,1,0
CNCc1ccccc1Sc1cc(O)ccc1O,-9,-7,48*[fluorescence artefact?],3
SMILES,TNF death inh,EBV gp42 block,eIF4E 4G PPI,L929 necroptosis
COc1ccc(N=C2S/C(=C\c3ccc(OCC(=O)O)cc3)C(=O)N2CCc2c[nH]c3ccccc23)cc1,2,84*,20,-3
Cn1cc(/C=C2\SC(=S)N(NC(=O)c3ccccc3Cl)C2=O)c2ccccc21,1,87*,8,1
COc1ccccc1N1C(=O)C2C(C(=O)c3ccccc3)=NN(c3ccc(C)cc3)C2C1=O (stereo unspecified),-2,119*,1,1
CC(C)c1nnc(-c2ccc(Cl)cc2)c(N(C)C)n1,75*,-18,3,0
O=C(/C=C/c1ccncc1)c1cc(Cl)ccc1O,-1,5,4,0
COC(=O)C1=NN(c2ccc(C)cc2)C2C(=O)N(c3ccccc3OC)C(=O)C12 (stereo unspecified),0,-3,-1,1
CCOC(=O)N1CCN(C(=O)c2cccn3c(=O)c4c5c(sc4nc23)CCCC5)CC1,-1,-2,-6,1
O=C(CCS(=O)(=O)c1cccs1)N1CCCC1,0,-4,50*,0
COc1cc(N2CCCC2)c(OC)cc1/C=C(/C#N)c1ccc(Br)cc1,0,95*,-3,0
CC(=O)OC1=C(C#N)Cn2ccc3cccc1c32,-2,6,32*,0
CCOC(=O)c1cc2n(c1/N=C/N(C)C)-c1ccccc1C2=O,-1,151*,0,0
Cc1cc(O)c(NC(=O)c2cccc([N+](=O)[O-])c2)cc1C,-1,-5,-3,0
CCSC1=NSC2=NC(=O)/C(=C\c3coc4ccccc4c3=O)C(=N)N12,0,88*,2,1
CSc1c(C#N)c(N)nc2sc(C(=O)c3ccc(Cl)c(Cl)c3)c(N)c12,1,76*,-5,-1
COCCNC(=O)c1cccc(Nc2nc(-c3ccccc3)c3cc(Cl)ccc3n2)c1,2,-6,2,1
CCOC(=O)c1ccc(NC(=O)CSc2ccc(-c3ccncc3)nn2)cc1,2,-7,-1,1
CCCNC(=O)c1ccc2c(=O)c(O)c(-c3cccc(Br)c3)[nH]c2c1,-10,-11,-9,-1
N#Cc1ccc(CSc2nnc(NC(=O)c3ccc4ncsc4c3)s2)cc1,-1,-27,75*,0
Clc1ccc2noc(-c3ccccc3)c2c1,-2,2,2,-1
Cc1ccc2cc(C)c3nnc(SCc4ccc(C(=O)O)cc4)n3c2c1C,3,-6,97*,1
Cc1n[nH]c(=O)nc1NCc1ccccc1,0,-18,1,0
CCOc1ccc(-c2c(C#N)c(N)nc3sc(C(=O)c4ccccc4)c(N)c23)cc1,-3,70*,-3,1
COC(=O)c1cc(C(=O)Nc2ccc(S(=O)(=O)NC(C)(C)C)cc2)cc([N+](=O)[O-])c1,1,-14,0,3
CN1CCN(CCCNC(=O)c2ccc(/C=C3\Sc4ccccc4N(Cc4ccc(F)cc4)C3=O)cc2)CC1,-7,-10,35*,4
O=C(OCc1cc(=O)n2c(n1)sc1ccccc12)c1ccc(O)cc1O,0,36,33*,1
COc1ccc(C(C#N)c2ccc(=O)[nH]n2)cc1 (stereo unspecified),0,-1,3,0
CCOC(=O)C(C(=O)OCC)c1cc(Br)c2noc3c2c1C(=O)c1ccccc1-3,-16,133*,6,37
c1ccc(CN=C2NN=C(c3ccccc3)CS2)cc1,16,-16,-4,2
